Compounds with a hit are over-represented: about 2.2% of the library has one in this group of screens.
HIF act – HIF pathway transcriptional activation; AID 1910; 300,000 tested, 0.32% active; activation, % at 7.5 µM (by protocol); U2OS HRE-luciferase reporter, luminescence; normalized: DMSO 0%, desferrioxamine 100%;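 active = mean activation of at least 10% of the iron chelator positive control signal, with at least half of replicates also reaching 10%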
GalR3 antag – antagonists of human GalR3; O60755; HEK293 GalR3-CNG cAMP membrane potential fluorescence; galR3 body fused to GalR1 C-terminus; inhibition, % at 3 µM; 360,000 tested, 0.44% active; AID 651719;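 active = inhibition above the screen-wide average plus 3 SD, cut at about 13% in these data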;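 note: forskolin and galanin both at EC90 stimulate the cells; cAMP rise reported by CNG channel membrane potential dye signal; 0% = forskolin plus galanin with DMSO and 100% = forskolin alone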
Target sequence (O60755 1-299 limits assumed): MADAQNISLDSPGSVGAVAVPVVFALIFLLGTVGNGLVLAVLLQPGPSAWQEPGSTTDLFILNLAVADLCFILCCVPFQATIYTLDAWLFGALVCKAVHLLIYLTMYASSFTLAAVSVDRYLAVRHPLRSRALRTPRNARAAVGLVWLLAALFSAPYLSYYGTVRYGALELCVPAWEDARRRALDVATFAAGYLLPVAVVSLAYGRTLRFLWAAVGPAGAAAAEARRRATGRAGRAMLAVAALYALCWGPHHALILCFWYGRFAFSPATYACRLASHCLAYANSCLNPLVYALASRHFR
SMARCA2 act – activators of SMARCA2 function; MG213 cells, MMTV-luciferase reporter, dexamethasone, overnight; activation, % at 9.1 µM; 370,000 tested, 1% active; AID 652017; in the data active = activation above about 7.8%;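 note: 0% = vehicle wells and 100% = reference activator wells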
Hsp70 act – transcriptional activators of Hsp70. HeLa Hsp70 promoter luciferase reporter, luminescence; scaled: vehicle 0, proteasome-inhibitor control 100%. activation, % at 10 µM. 200,000 tested, 0.04% active. AID 1203;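 active = activation above the mean across all tested compounds plus 3 SD, cutoff set per campaign, cut at about 5.5% in these data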;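 note: 100% = MG132 at 30 µM as the positive control and 0% = DMSO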
FXN GAA850 act – increases GAA850 frataxin promoter reporter activity. HEK293 lucGAA850 FXN promoter luciferase reporter, 24 h; percent of 10 µM SAHA response. activation, % at 6 µM. 360,000 tested, 0.56% active;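 active = activation above the average of all compounds screened plus 3 SD, cutoff fixed separately per campaign, cut at about 7.5% in these data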;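 note: 0% = DMSO wells and 100% = 10 µM SAHA wells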
SMARCA2 conf – SMARCA2 activation, confirmation screen; 3,500 tested, 30% active; shares compounds with SMARCA2 act; activation, % at 9.1 µM; MG213 cells, MMTV-luciferase with dexamethasone, luminescence, overnight; MG213 cells expressing E1A, Rb sequestered; DMSO wells 0%, reference activator 100%;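 active = activation above its plate's cutoff, the mean activation of tested wells plus 3 SD, cut at about 7.9% in these data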
GAL4-VP16 Luc – GAL4-VP16 reporter activation counter-screen. shares compounds with SMARCA2 act. HEK293 GAL4-VP16 pG5luc reporter, luciferase luminescence; scaled: DMSO wells 0%, SAHA wells 100%. AID 686939. 3,500 tested, 41% active. activation, % at 9.1 µM;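 active = activation above the solvent-only control well mean plus 3 SD, averaged across control plates, cut at about 5.2% in these data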
* = called active by the depositor; x = no result shown.

SMILES	HIF act	GalR3 antag	SMARCA2 act	Hsp70 act	FXN GAA850 act	SMARCA2 conf	GAL4-VP16 Luc
C/C(=N\NC(=O)c1cccc(C)c1)c1cccc(NC(=O)c2ccco2)c1	1	9	11*	0	0	3	1
C[C@@H]1ON(C)[C@H]2C[C@H]3c4[nH]c5c(-c6ccc(C(F)(F)F)cc6)cccc5c4CCN3C(=O)[C@@H]12	x	-3	-5	x	x	x	x
CC1=Nc2cc([N+](=O)[O-])ccc2NC(C)(C)C1	1	4	11*	0	6	6	2
CN(CCNC(=O)CCNC(=O)Cn1ccc2ccccc2c1=O)Cc1ccccc1	0	1	1	0	2	x	x
O=C1c2ccccc2-n2c1nc1ccccc1c2=O	0	-7	3	0	2	x	x
CCOC(=O)c1cnc(-c2ccccc2O)nc1Cl	0	-7	8.1*	0	4	4	4
CCOC(=O)Cc1nc(N2CCN(C(=O)C3CCCO3)CC2)c2c(C)c(C(=O)OCC)sc2n1 (stereo not given)	x	x	11*	x	x	2	1
COC(=O)c1ccc(CSc2nc3c(c(=O)n2-c2ccccc2)SCC3)o1	0	x	-1	0	1	x	x
COC(=O)[C@@]12CCCCC3=C1N(CCC3)C(=O)[C@H]2CC(=O)NCc1cccc(C(F)(F)F)c1	x	x	-1	x	x	x	x
CN1[C@@H](Cc2ccccc2)COc2cccc(N3CCSCC3)c2S1(=O)=O	x	x	-2	x	x	x	x
Cc1ccsc1/C=N/Nc1nc2ccccc2[nH]1	3	-5	12*	0	7	13*	15*
c1ccc(N=Nc2ccc(C3=NCCO3)cc2)cc1	x	-7	10*	x	3	9.2*	9.8*
CCOC(=O)[C@]12CCCC=C1N(Cc1ccco1)C(=O)[C@H](CC(=O)NCCc1ccccc1OC)C2	x	-7	8.3*	x	x	0	0
CCOC1=C2[C@@H](CN(S(=O)(=O)c3ccc(C)cc3)[C@H]2c2cccc3ccccc23)[C@H]2C(=O)N(C3CCCCC3)C(=O)[C@H]2C1	x	-6	10*	x	x	-2	-1
Nc1[nH]c(C(=O)c2ccc(Br)cc2)c(-c2ccccc2Cl)c1C(=O)NCCc1c[nH]c2ccccc12	x	-7	-5	x	x	x	x
NC(=O)c1ncn([C@@H]2O[C@H](C(=O)N[C@H](Cc3ccccc3)C(=O)O)[C@@H](O)[C@H]2O)n1	x	-8	-3	x	x	x	x
O=C1C(=Cc2ccco2)CCCC1=Cc1ccco1	x	-4	8.1*	x	12*	16*	7.2*
COc1ccccc1NS(=O)(=O)c1cc(NC(=O)C2CC2)ccc1N1CCOCC1	1	x	x	0	x	x	x
N#CCC[C@H]1CC[C@]2(CCCN(Cc3ccc(Br)cc3)C2)O1	x	x	-3	x	x	x	x
COC(=O)c1ccc2nc(-c3cccc(Cl)c3)c(Cc3cccc(Cl)c3)n2c1	x	-5	4	x	x	x	x
Cc1nn(CC(=O)NCCCN2CCN(Cc3ccccc3)CC2)c(=O)c2cc(-c3ccccc3)nn12	0	-13	8.5*	x	1	-1	2
S=c1[nH]nc(-c2cc(-c3ccccc3)n[nH]2)n1N=Cc1c[nH]c2ccccc12	x	x	4	x	x	x	x
CCC(=O)OCCNc1cc(Sc2nc3ccccc3s2)c2nonc2c1[N+](=O)[O-]	0	-3	-1	0	-3	x	x
COc1ccccc1OCCSc1nnnn1-c1ccc(C)cc1	2	-1	9.0*	x	1	0	3
COc1ccc(N=Nc2ccc(N)nc2N)cc1	1	-13	12*	x	7	11*	20*
COc1ccc(S(=O)(=O)N2Cc3ccccc3CC2C(=O)Nc2nccs2)cc1 (stereo not given)	2	-6	9.8*	0	3	4	3
O=C(CN1CCc2onc(-c3ccc(-n4cc(COc5ccc([N+](=O)[O-])cc5)nn4)cc3)c2C1=O)N1CCOCC1	x	x	-4	x	x	x	x
CCOc1ccc(N=C(/C(C(=O)C(=O)N2CCOCC2)=C(\O)c2ccccc2)c2ccccc2)cc1	2	-2	9.2*	0	8	7	6.1*
